# The source made the active and inactive calls. Unless noted, no rule for the calls is given here.
# Tests used:
# [1] = tested on: Wnt5a (protein binding on small-molecule microarray); assay: Wnt5a binders on small-molecule microarray, primary screen, biophysical, 635/667 nm fluorescence (AID 1142); conditions: 635 nm fluorescence, higher = more signal;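 also: fluorescence read at 667 nm with signal to noise per printed feature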
# [2] = cell viability in Huh7 cells, primary screen, cytotoxicity control for HCV replication inhibitor project, CellTiter-Glo luminescence, basal, 48 h (AID 1143); conditions: Huh7 HCV replicon, higher = more signal, called active from +8 up or from −8 down;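 also: Huh7 hepatoma cells carrying a hepatitis C replication reporter with no stimulus; test concentration not given here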
# [3] = P. aeruginosa biofilm formation inhibitors, primary screen, PAO1 strain, BacTiter-Glo luminescence, LB-PBS (AID 1144); conditions: 12 h, higher = more signal
# [4] = CREB reporter modulators without forskolin, primary screen, cell-based, PC12, CRE-LacZ reporter, unstimulated (AID 1145); conditions: no forskolin, luminescence, 4.5 h, higher = more signal, called active from +8 up or from −8 down
# [5] = CREB reporter modulators under forskolin, primary screen, cell-based, PC12, CRE-LacZ reporter, forskolin-stimulated (AID 1146); conditions: luminescence, 4.5 h, higher = more signal, called active from +8 up or from −8 down;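 also: PC12 cells with 6xCRE LacZ reporter stimulated by forskolin 10 µM; beta-galactosidase reporter signal reflecting CREB driven transcription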
# [6] = biological target: Streptavidin (Streptomyces avidinii) (UniProt P22629); assay: streptavidin binders on small-molecule microarray, primary screen, artefact control for SMM compound annotation, biophysical, 635/667 nm fluorescence (AID 1147); conditions: streptavidin binding, higher = more signal;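 also: signal reflects streptavidin binding to arrayed compounds as a control protein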
# Sequence of Streptavidin (Streptomyces avidinii) (P22629 whole entry, looked up): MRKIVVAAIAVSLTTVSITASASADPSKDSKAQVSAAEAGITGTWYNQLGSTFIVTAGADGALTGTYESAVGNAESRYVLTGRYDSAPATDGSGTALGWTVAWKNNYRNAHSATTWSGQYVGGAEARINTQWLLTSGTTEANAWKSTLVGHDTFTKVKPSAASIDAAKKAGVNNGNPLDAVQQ
# [7] = small-molecule binders of probe aInhba, primary screen, biochemical, small-molecule microarray, 635/667 nm fluorescence (AID 1148); conditions: higher = more signal;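 also: score merges 667nm spot fluorescence with signal-to-noise for antibody binding to printed compounds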
# [8] = biological target: Torsin-1A (Homo sapiens) (UniProt O14656); assay: torsin A binders from cell lysate, primary screen, small-molecule microarray, wild-type, 635/667 nm (AID 1149); conditions: COS7 hTOR1A-WT lysate, 635 nm fluorescence, higher = more signal
# Sequence of Torsin-1A (Homo sapiens) (O14656 whole entry, looked up): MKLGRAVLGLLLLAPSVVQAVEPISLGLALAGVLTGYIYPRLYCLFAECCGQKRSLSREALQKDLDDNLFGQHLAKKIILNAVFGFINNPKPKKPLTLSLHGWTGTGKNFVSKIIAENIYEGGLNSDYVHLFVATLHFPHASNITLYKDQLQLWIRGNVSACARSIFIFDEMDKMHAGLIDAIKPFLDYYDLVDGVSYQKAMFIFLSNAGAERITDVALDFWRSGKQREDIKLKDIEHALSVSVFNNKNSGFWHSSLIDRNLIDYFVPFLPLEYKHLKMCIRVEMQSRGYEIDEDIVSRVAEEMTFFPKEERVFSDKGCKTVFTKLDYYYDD
# [9] = biological target: Torsin-1A (Homo sapiens) (UniProt O14656); assay: small-molecule binders of mutant TOR1A in lysate, primary screen, cell lysate, small-molecule microarray, COS7 lysate, 635/667 nm fluorescence (AID 1150); conditions: COS7 hTOR1A mutant lysate, 635 nm fluorescence, higher = more signal;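 also: score pools 667 nm emission and signal to noise measuring lysate protein binding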
# [10] = tested on: Sonic hedgehog protein (Shh); assay: small-molecule binders of Shh protein, primary screen, biochemical, small-molecule microarray, 635/667 nm fluorescence (AID 1151); conditions: small-molecule microarray binding, 635 nm fluorescence; higher = more signal;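 also: Shh protein binding to compounds spotted on small-molecule microarray slides; score combines spot fluorescence intensity with signal-to-noise across triplicate slides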
Structure (SMILES),composite z-score [1],z-score [2],z-score [3],z-score [4],z-score [5],composite z-score [6],composite z-score [7],composite z-score [8],composite z-score [9],composite z-score [10]
[N-]=[N+]=NCc1ccccc1C[C@]1(C(N)=O)COC(c2ccc(OCCCO)cc2)=N1,0.217,-2.4 (inactive),-0.602 (inactive),-0.585 (inactive),-1.68 (inactive),0.468,0.189,0.728,0.972,-0.584
CCOC(=O)C[C@H]1[C@H](OC(=O)c2ccc(C(=O)c3ccccc3)cc2)[C@@H](NC(=O)CC(C)C)c2cc(OCCCO)ccc2N1C(=O)c1ccc2ccccc2n1,0.188,-0.772 (inactive),-1.04 (inactive),0.469 (inactive),-0.23 (inactive),1.22,-0.003,0.396,0.15,1.27
COc1ccc(C#Cc2ccc3c(c2)[C@]2(C(=O)N3)[C@H](C(=O)Nc3nc4ccccc4s3)[C@H]3C(=O)O[C@H](c4ccccc4)[C@H](c4ccccc4)N3[C@@H]2c2ccc(O)cc2)cc1,0.823,-1.3 (inactive),-0.782 (inactive),0.0653 (inactive),-0.0135 (inactive),2.25,1.43,1.41,0.903,2.02
COc1cc(NN2C(C(O)c3ccco3)C=CC3C(=O)N(c4ccccc4)C(=O)C32)cc(OC)c1OC (stereo not given),-0.286,-2.49 (inactive),-0.225 (inactive),0.0501 (inactive),-0.462 (inactive),0.0123,-0.153,-0.967,0.594,0.179
C=C(CCCC)/C(=C/C[C@H](OC(=O)c1ccncc1)c1ccccc1OCCO)c1cnc2ccccc2c1,0.265,-0.401 (inactive),0.0698 (inactive),-0.583 (inactive),0.494 (inactive),1.74,-0.0471,0.609,0.712,1.45
CCCc1cc2c(n1Cc1cc(F)cc(F)c1)C(C)C1CN(C(=O)c3ccccc3)C(C)(C(=O)OC)C21 (stereo not given),0.239,-2.5 (inactive),0.335 (inactive),0.587 (inactive),1.31 (inactive),1.4,0.786,0.361,1.58,-0.236
Cc1ccccc1C(O)C1C=CC2C(=O)N(c3ccccc3)C(=O)C2N1Nc1ccc(C(C)C)cc1 (stereo not given),0.0944,-0.0816 (inactive),-0.481 (inactive),0.812 (inactive),0.131 (inactive),1.26,0.176,-0.0717,0.62,0.214
CCC[C@@H]1C[C@@]1(CCC)[C@@H](NC(=O)c1ccccc1)c1cccc(Cl)c1,2.05,-0.246 (inactive),0.0208 (inactive),0.776 (inactive),0.485 (inactive),2.17,1.32,0.0875,0.512,-1.33
COC(=O)C(CC#Cc1ccc2c(c1)[C@]1(C(=O)N2)[C@H](c2ccc(OCCO)cc2)N2[C@H](c3ccccc3)[C@H](c3ccccc3)OC(=O)[C@H]2[C@@H]1C(=O)Nc1nc2ccccc2s1)C(=O)OC,0.35,-1.68 (inactive),-1.39 (inactive),-0.375 (inactive),1.33 (inactive),1.53,-0.157,1.36,0.414,0.588

# Reference: PubChem BioAssay
